Source: PubChem BioAssay (NCI)
The panel holds about 83,000 compounds, 20% with a hit somewhere; the sample as a whole holds those more often.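 Single-dose data. Exposure time 48 hours. Values below 10 considered active.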 Unmarked numbers belong to inactive results. Active and inactive are the calls of the source.

Legend:
Test in all cases: NCI-60 one-dose screen, 48 h (100 = growth as untreated, 0 = no growth, -100 = all killed)
Details in all cases: 10 µM unless noted
SK-MEL-2 melanoma = system: SK-MEL-2 melanoma
EKVX NSCLC = system: EKVX NSCLC
SN12C renal = system: SN12C renal
UO-31 renal = system: UO-31 renal
TK-10 renal = system: TK-10 renal
ACHN renal = system: ACHN renal
CAKI-1 renal = system: CAKI-1 renal
CCRF-CEM leukemia = system: CCRF-CEM leukemia
MOLT-4 leukemia = system: MOLT-4 leukemia
SR leukemia = system: SR leukemia
RPMI-8226 leukemia = system: RPMI-8226 leukemia
OVCAR-8 ovarian = system: OVCAR-8 ovarian
OVCAR-5 ovarian = system: OVCAR-5 ovarian
OVCAR-4 ovarian = system: OVCAR-4 ovarian
SK-OV-3 ovarian = system: SK-OV-3 ovarian
IGROV1 ovarian = system: IGROV1 ovarian
OVCAR-3 ovarian = system: OVCAR-3 ovarian
HS 578T breast = system: HS 578T breast
NCI/ADR-RES ovarian = system: NCI/ADR-RES ovarian
A498 renal = system: A498 renal

Compound | growth (SK-MEL-2 melanoma) | growth (EKVX NSCLC) | growth (SN12C renal) | growth (UO-31 renal) | growth (TK-10 renal) | growth (ACHN renal) | growth (CAKI-1 renal) | growth (CCRF-CEM leukemia) | growth (MOLT-4 leukemia) | growth (SR leukemia) | growth (RPMI-8226 leukemia) | growth (OVCAR-8 ovarian) | growth (OVCAR-5 ovarian) [%] | growth (OVCAR-4 ovarian) | growth (SK-OV-3 ovarian) | growth (IGROV1 ovarian) | growth (OVCAR-3 ovarian) | growth (HS 578T breast) | growth (NCI/ADR-RES ovarian) | growth (A498 renal)
COc1ccc(-c2cc(-c3cccnc3)nc3sc4c(=O)n(-c5ccc(C)cc5)cnc4c23)cc1OC | 108% | 86.4% | 92.2% | 82% | 111% | 88.1% | 76.3% | 105% | 97.4% | 96.1% | 97.6% | 101% | 86.7 | 92.3% | 99.2% | 106% | 98.8% | 87.2% | 103% | –
COc1ncc(-c2ccc3ncnc(Nc4cccc(Cl)c4)c3c2)cc1NS(C)(=O)=O | 32% | 12.1% | 29.1% | 8.8% (active) | -11.1% (active) | – | 14.9% | 32.5% | -6.32% (active) | 50.6% | 22.8% | 45.5% | – | 70.7% | -11.2% (active) | -45.5% (active) | 26.9% | 16.2% | 51% | 0.974% (active)
CC1=N/C(=C\c2cccc(Br)c2)C(=O)O1 | 109% | 99.5% | 98.2% | 90.1% | 101% | 109% | 100% | 107% | – | – | 108% | 105% | 106 | 110% | 102% | 106% | 103% | 107% | 107% | –
CCCCCCNC(=O)Oc1ccc(/C(=C(\C)c2ccccc2)c2ccc(OCCN(CC)CC)cc2)cc1 | 86.6% | 90.5% | 73% | 28.8% | 76.1% | 88.1% | 77% | 40.5% | 20.3% | 1.65% (active) | 22.1% | 63.5% | 76.9 | 64.4% | 74.3% | 59.2% | 66.9% | 36.4% | 70.6% | –
Cc1cc(=O)oc2cc(Oc3nc(-c4ccc(Cl)cc4)cn4c(-c5ccc(Cl)cc5)cnc34)ccc12 | 106% | 106% | 100% | 85.5% | 104% | 97.7% | 90.2% | 80.6% | 74.5% | 50.9% | 93.7% | 92.5% | 94.6 | 85.6% | 103% | 97.6% | 107% | 87.8% | 78.8% | –
O=C(/C=C/c1cccc(Br)c1)c1ccccc1 | 93.3% | 88% | 96.6% | 71.1% | 69.7% | 95.7% | 90.6% | – | – | – | 23.6% | 88.7% | 83.2 | 90.6% | 82.1% | 84.8% | 98.3% | 101% | 103% | 87.5%
CCCCCCCCCCNC(=O)CCl | 85.7% | 95.9% | 63.8% | 58.1% | 83.8% | 78% | -59.4% (active) | 57.8% | 54.8% | 51.4% | – | 47.8% | 111 | 80.3% | 111% | 44.1% | 52.8% | 84.6% | 73% | –
C=C1CCC2C3(C)COC(c4ccc(OC)cc4Br)OC3CCC2(C)C1/C=C/C1=CCOC1=O (stereo not given) | 81.2% | 44.2% | 79.8% | 54.2% | 83.9% | 81.1% | 74.3% | – | 55.7% | – | 7.47% (active) | 79.3% | 98.3 | 67.9% | 97.5% | 79.8% | 80.8% | 94.7% | 68.6% | 72.2%
O=C1c2ccccc2-c2nccc3cc(Cl)nc1c23 | 22.2% | -17.3% (active) | -30.7% (active) | -18.5% (active) | 61.1% | -46.4% (active) | 32.9% | 19.4% | 26% | -27.8% (active) | 4.08% (active) | 51.1% | 96.5 | -96.4% (active) | 97.5% | 0.315% (active) | -87.3% (active) | -7.62% (active) | 69% | –
COc1ccc2[nH]c(=O)c(/C=C/C(=O)c3ccc(Nc4nccc(-c5ccc6ccccc6c5)n4)cc3)cc2c1 | 102% | 107% | 94.5% | – | 103% | 103% | 98% | 86.4% | 101% | – | 105% | 100% | 104 | 131% | 105% | 98.9% | 105% | 98.8% | 99.2% | 89.7%
COc1cnc2c(c1)C(=O)c1c-2n(CCCN2CCN(C)CC2)c(=O)c2cc([N+](=O)[O-])ccc12 | -14.2% (active) | -43.8% (active) | -57.7% (active) | – | -89.7% (active) | -94.5% (active) | -91.4% (active) | -27.3% (active) | -23.2% (active) | -23.6% (active) | -41.6% (active) | -21.9% (active) | 111 | -81.7% (active) | 86.6% | -55.2% (active) | -84.6% (active) | 94.8% | -2.68% (active) | -95.9% (active)
COc1cc2c(c(OC)c1OC)-c1ccc(N=NC(N)=S)c(=O)cc1[C@@H](NC(C)=O)CC2 | -10.1% (active) | 52.4% | 37% | – | 19% | 65.8% | 64.4% | 15% | 20% | 15% | 30.8% | 1.13% (active) | 48.5 | 33.5% | 12.1% | 5.37% (active) | -52.2% (active) | 24.2% | 82.1% | -10.9% (active)
